Sampled rows, rich in hits. Any-hit rate of the full collection: about 10%.
CtBP-E1A blk – inhibitors of CtBP/E1A interaction | AlphaScreen GST-E1A/His-CtBP binding, 1536-well; active compounds read low | activity change, % (test concentration not listed) | 340,000 compounds, 0.49% hits | AID 651724; in the data active = activity change below about -65%; inconclusive = mostly about -30% to -63%; note: % is set by controls: 0 for no effect and ±100 for the full control effect
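Steps: dispense buffer (Tris pH 8.0, NaCl 300 mM, TCEP 1 mM, BSA, Tween 20); add 5X protein mix (GST-E1A, His-CtBP, 125 nM each); pin 23 nL compound; 2 h at 37 °C, dark; add 5X beads (50 ug/mL); 1 h; read.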
HP1b chromo inh – blocks HP1-beta chromodomain binding to methylated histone tails; P83916; AlphaScreen HP1-beta / biotin-H3K9me3 peptide binding; Potency, µM (highest dose often 114 µM), for inactives: at the highest dose activity change, negative = inhibition, hits mostly inhibitors; 390,000 compounds, 0.56% hits; note: potency is the fitted concentration of half-maximal effect; nearly all actives have a fitted effect of over 70% in size
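Compound inhibition of the preformed complex between 50 nM HP1-beta and 50 nM biotinylated H3K9me3 peptide was read by AlphaScreen. Buffer was PBS pH 7.4 with 0.01% Tween-20. Incubations ran 30 min at room temperature, with 10 ug/mL donor/acceptor beads.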
G9a inh – blocks human histone lysine methyltransferase G9a; 350,000 compounds, 8.8% hits; Q96KQ7; G9a H3K9 monomethylation, AlphaScreen, 2 h; Potency, µM (highest dose often 102 µM), inactives show top-dose activity, negative = inhibition, hits mostly inhibitors; AID 504332; note: potency is the fitted concentration of half-maximal effect; % is set by controls: 0 for no effect and ±100 for the full control effect; nearly all actives have a fitted effect of over 75% in size
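Chemiluminescent proximity detection of H3K9 monomethylation, read after 10 min bead incubation in the dark. Reaction: 20 nM G9a, 500 nM biotin-H3K9 peptide, 20 uM SAM cofactor, 2 h, room temperature, following 15 min enzyme-compound preincubation.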
BAZ2B inh – BAZ2B (human) inhibition. Q9UIF8. AlphaScreen BAZ2B-H3K14Ac peptide displacement. Potency, µM (highest dose often 114 µM), without a hit: at the top dose activity change, negative = inhibition, most hits filed as inhibitors. 360,000 compounds, 4.4% hits. AID 504333; note: potency is the fitted concentration of half-maximal effect; % is set by controls: 0 for no effect and ±100 for the full control effect; nearly all actives have a fitted effect of over 60% in size
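Protein-peptide AlphaScreen: BAZ2B 50 nM, b-H3K14Ac 50 nM, 1x PBS pH 7.4 + 0.01% Tween-20. Preincubation 30 min RT; cpd 30 min RT (top 110 uM); beads 20 min RT, light-protected.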
JMJD2A Tudor – inhibitors of human JMJD2A Tudor domain; AlphaScreen JMJD2A-Tudor / H3K4me3 peptide binding; AID 504339; Potency, µM (highest dose often 114 µM), inactives show top-dose activity change, negative = inhibition, hits mostly inhibitors; 390,000 compounds, 4.4% hits; O75164; note: potency is the fitted concentration of half-maximal effect; % is set by controls: 0 for no effect and ±100 for the full control effect; nearly all actives have a fitted effect of over 50% in size
Six1-Eya2 blk – Six1/Eya2 interaction inhibition. AlphaScreen GST-Six1/His-Eya2 binding, biochemical; active compounds read low. activity change, % (concentration not given with the values). 360,000 compounds, 0.56% hits. AID 651725; in the data active = activity change below about -65%; inconclusive = mostly about -30% to -63%; note: % is set by controls: 0 for no effect and ±100 for the full control effect
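Compounds are tested against tagged Six1 and Eya2 proteins bridged by glutathione donor and nickel acceptor beads; after a one-hour incubation at 37 °C without light, AlphaScreen emission is recorded.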
Starred values were filed as active, the others as inactive; u = inconclusive; x = not tested or not shown; ! = a repeat was not active; [ ] = another dose, or the depositor's remark. Unless noted, calls come from the whole dose curve; as a rule, active = well fitted inhibition curve with a large enough effect; inconclusive = small, poorly fitted or top-dose-only effect; inactive = no such curve, though single readings can be large or run the other way.

SMILES	CtBP-E1A blk	HP1b chromo inh	G9a inh	BAZ2B inh	JMJD2A Tudor	Six1-Eya2 blk
Cc1cccc(C(=O)NCC(=O)NC(C)c2ccc(-n3ccnc3)cc2)c1 (stereo not drawn)	-1	21%	2%	-19%	-14%	8
CC(=O)/C=C1\OCc2ccccc21	-5	x	x	x	x	6
COc1ccc(NC(=O)CSc2nnc(N)s2)cc1	1	17%	79µM*!	-2%	-10%	2
CCc1ccc2[nH]c(C(=O)Nc3ccc(C)c(F)c3)cc2c1	-6	32%	7%[2.33 µM]	-6%	-14%	-9
Cc1ccc(C(=O)C2=C(O)C(=O)N(c3ncccn3)C2c2cccc(Cl)c2)o1 (stereo not drawn)	x	x	10µM*	u	x	x
Cc1ccc(OCc2nc(C#N)c(NCc3ccco3)o2)cc1	-16	-9%	50µM*	35µM*	u	-15
O=C(c1ccccc1)N1CCc2cc(CNS(=O)(=O)c3ccc(Cl)s3)ccc21	x	19%[57 µM]	3%[59 µM]	1%	-19%	x
S=C(NCc1ccccc1)NCc1ccc(CNC(=S)NCc2ccccc2)cc1	-24	-2%	2%[59 µM]	-6%	-27%	-17
O=C(Cc1ccccc1)N/N=C/c1cc(Br)cc(Br)c1O	-15	44%	45%[2.33 µM]	15%	-16%	u
CC(=O)c1ccc(NC(=S)NCc2ccco2)cc1	-1	28%	x	u	-17%	0
O=C1CCCc2oc3c(c21)CCCC3	0	2%	50µM*	-21%	-3%	12
COc1ccccc1NC(=O)CN1CCSc2ccccc21	0	5%	u	-1%	-27%	-14
COc1ccc(NC(=O)CCCn2cnc3ccccc3c2=O)cc1	0	-13%	28µM*	-32%	-21%	0
CC(O)(C#CCN1CCOCC1)c1ccccc1 (stereo not drawn)	-17	16%	40µM*	-2%	-16%	5
C/C(CC(C)C)=N\Nc1ccc(S(N)(=O)=O)cc1[N+](=O)[O-]	-18	-8%	u	x	u	-11
COC(=O)[C@@]12CCCCN1[C@H](c1ccc(-c3ccc(F)cc3)cc1)[C@H]1C(=O)N(C)C(=O)[C@H]12	x	27%	x	x	-13%	-8
CCOC(=O)C1CCCN(c2c(C(=O)c3ccc(C)cc3)cnc3ccc(OCC)cc23)C1 (stereo not drawn)	x	-17%	1.4µM*	50µM*	35µM*	x
Cc1ccc(S(=O)(=O)N(Cc2cccc(F)c2)C(=O)N2CCN(C)CC2)cc1	2	22%	u	12%	-11%	6
O=C(O)CCc1nc(-c2ccccc2)no1	6	49%	-10%[59 µM]	x	-6%[57.1 µM]	1
C=CCNC1=C(Cl)C(=O)c2ccccc2C1=O	-2	50µM*	40µM*	32µM*	45µM*	u
O=C1N(Cc2cccc(Cl)c2)C[C@@H]2C[C@@H](c3ccccn3)N3CCC[C@@]123	-1	18%	25µM*	79µM*	-25%	-3
Cc1ccc(NC(=O)Nc2nnc(N(CC(C)C)CC(C)C)s2)cc1Cl	x	30%	-33%[59 µM]	-1%	-10%	x
CCOC(=O)CC1(C)Oc2ccccc2N1S(=O)(=O)c1ccc(C)cc1 (stereo not drawn)	1	x	x	x	x	5
Cc1cccc(C)c1Nc1c(-c2ccccc2F)nc2cccc(C)n12	x	u	18µM*	u	50µM*	x
Cc1c(C(=O)NCc2n[nH]c(=S)n2-c2ccc(F)cc2)cccc1[N+](=O)[O-]	11	52%	10µM*	3%	40µM*	-7
SMILES	CtBP-E1A blk	HP1b chromo inh	G9a inh	BAZ2B inh	JMJD2A Tudor	Six1-Eya2 blk
COc1cc2ncnc(N(C)Cc3csc(C)n3)c2cc1-c1ccc2c(c1)OCO2	x	x	x	x	8.9µM*	x
O=C(/C=C/c1ccco1)NCC(=O)N/N=C/c1ccc(Cl)cc1	-12	23%	-30%	-19%	-20%	3
CN(C)c1cccc(/C=C(\C#N)c2ccccc2)c1	x	21%	45µM*	-36%	-13%	-27
Fc1ccc(Cc2cn3cc(-c4ccc(F)cc4)nc3s2)cc1	x	21%	11%[59 µM]	-3%	-7%	x
CNCCCCOc1ccccc1-c1ccccc1	-11	u	u	56µM*	0.63µM*	13
COc1ccc(N2CC(C(=O)N3CCCC(C)C3)CC2=O)cc1 (stereo not drawn)	4	29%	-7%	5%	2%	1
COc1cccc(-n2nc(C(N)=O)c(O)cc2=O)c1	0	29%	-50%	-32%	-11%	9
COc1cccc(C(=O)N2CCN(Cc3ccc(OC)cc3OC)CC2)c1	0	u	7.9µM*	25µM*	13µM*	3
COc1ccc(-c2nc3sc(CCNC(=O)c4ccccc4C)c(C)n3n2)cc1	x	10%	u	-3%	-26%	x
COc1ccc(CCNC(=O)c2ccc3c(Cl)c4c(nc3c2)CCCC4)c(OC)c1	x	65%	0%[59 µM]	13%	-18%	x
CN(C)c1ccc(CN(C(=O)C2COc3ccccc3O2)C2CCS(=O)(=O)C2)cc1 (stereo not drawn)	-12	-6%	45µM*	56µM*	u	-17
COc1ccc(Nc2nc(-c3cccs3)cs2)c(OC)c1	-5	50µM*	11µM*	32µM*	2.5µM*	-14
CC(OC(=O)c1cccnc1SCc1cc(=O)n2ccccc2n1)c1ccccn1 (stereo not drawn)	-5	19%	50µM*	-33%	-4%	-3
COc1ccc(C2/C=C\CC(NS(=O)(=O)c3ccc(C)cc3)CC(=O)N2Cc2ccccc2F)cc1 (stereo not drawn)	-3	15%	x	x	-27%	-3
COc1ccc2[nH]c(C(=O)NCc3ccccc3)c(C)c2c1	0	76%	u	0%	-11%	-3
COc1cc(/C=N/N2CCN(Cc3ccc(C)cc3)CC2)cc(OC)c1O	-20	u	x	56µM*	40µM*	-17
O=C(CSc1nnc(-c2ccccn2)o1)Nc1ccccc1C(F)(F)F	u	5%	71µM*	50µM*	-18%	u
COCCNC(=O)c1nc2ccccc2s1	8	52%	-5%	-28%	0%	1
O=C(CN1C(=O)c2ccccc2C1=O)c1ccccc1	4	27%	19%[12.7 µM]	12%	12%	-2
CC(C)CCOc1ccc(/C=N/N2C(=O)CSC2=S)cc1	u	21%	-4%	-20%	-34%	-20
